Data: PubChem BioAssay (Tox21)
Where “and” joins values, the source holds several entries; their conditions need not be identical. Equal entries are not always repeated. Results filed as inconclusive are left out. More than one record can exist for a structure, and the calls need not agree. Calls of active or inactive are those of the source. Unless noted, calls follow the shape of the dose curve; as a rule, active = well fitted curve in the direction sought with a large enough effect in the repeat runs; inconclusive = weak or mixed curves; inactive = no such curve, though single readings can be large; an effect the other way counts as inactive or inconclusive.

Columns and labels:
[1] = qHTS assay to identify small molecule agonists of H2AX - cell viability counter screen (AID 1224847; calls by dose curve;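 also: wild-type CHO-K1 cells; top concentration of the series differs between compounds; nearly all actives have a fitted effect of over 30% in size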)
Method in brief: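 CHO-K1 cells plated overnight at 37C, then exposed 3 h at 37C to compounds at 15 concentrations (0.76% DMSO final). Viability by CellTiter-Glo luminescence after 30 min at room temperature.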

[2] = qHTS assay to identify small molecule antagonists of the estrogen related receptor (ERR) signaling pathway from Tox21 library (AID 1224848); also: nearly all actives have a fitted effect of over 50% in size; also: potency is read from the fitted curve at half-maximal effect
Method in brief: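 Luminescent reporter read-out (ONE-Glo) from NTP's ERR cell line after 18 h treatment at 37 C with DMSO-dissolved Tox21 compounds; cells pre-plated 6 h beforehand at 2,000 per well.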

[3] = qHTS assay to identify small molecule agonists of the estrogen related receptor (ERR) signaling pathway from Tox21 library (AID 1224849; calls by dose curve; also: nearly all actives have a fitted effect of over 15% in size); conditions: ERR reporter cell line, ONE-Glo luciferase, 18 h
Method in brief: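 We plated ERR reporter cells, waited 6 h, added compounds in DMSO by pin tool and incubated them 18 h at 37 C. ONE-Glo was then added and luminescence read after 30 min.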

[4] = qHTS RealTime-Glo MT Cell Viability Assay in HepG2 cells - 24 hour (AID 1224867); also: nearly all actives have a fitted effect of over 50% in size
Method in brief: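 Compound treatment began 5 h after plating HepG2 cells (600/well) with NanoLuc luciferase and prosubstrate. Plates stayed at 37 C for 40 h; luminescence was captured at six time points, 0 h through 40 h.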

[5] = qHTS RealTime-Glo MT Cell Viability Assay in HEK293 cells - 32 hour (AID 1224868); also: nearly all actives have a fitted effect of over 50% in size; also: potency is read from the fitted curve at half-maximal effect
Method in brief: (§1)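 Quantitative high-throughput screen of the Tox21 10K library in HEK293: cells and RealTime-Glo reagents plated together, compound added at 5 h, luminescence monitored through 40 h at 37 C.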

[6] = qHTS RealTime-Glo MT Cell Viability Assay in HepG2 cells - 40 hour (AID 1224870); also: nearly all actives have a fitted effect of over 50% in size
Method in brief: (§2)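 HepG2 cells (600/well) mixed with RealTime-Glo MT reagent, settled 5 h at 37 C/5% CO2 before compound addition. Nonlytic NanoLuc luminescence from viable-cell prosubstrate reduction read repeatedly during 40 h treatment at 37 C.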

[7] = A CellTox Green Cytotoxicity Assay to monitor cytotoxicity in HEK293 cells - 40 hour (AID 1224871); also: nearly all actives have a fitted effect of over 45% in size
Method in brief: (§3)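 Each value comes from one timepoint of a single continuous run in which HEK293 cells with CellTox Green were exposed to compound for up to 40 h at 37 C, dye fluorescence rising with cell death.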

[8] = qHTS RealTime-Glo MT Cell Viability Assay in HEK293 cells - 16 hour (AID 1224872)
Method in brief: as §1

[9] = qHTS RealTime-Glo MT Cell Viability Assay in HepG2 cells - 8 hour (AID 1224873); also: nearly all actives have a fitted effect of over 55% in size
Method in brief: as §2

[10] = A CellTox Green Cytotoxicity Assay to monitor cytotoxicity in HEK293 cells - 0 hour (AID 1224869); also: nearly all actives have a fitted effect of over 50% in size
Method in brief: as §3
% is scaled to controls: 0 for no effect and ±100 for the full control effect.

Nc1ccc(Oc2ccc(N)cc2)cc1
inactive: Potency [1] | Potency [2] | activity change, positive = activation ([3]; at 92.4 µM (top of the series)) -8.13% and -18.8% | outcome [4] | Potency [5] | outcome [6] | Potency [7] | outcome [8] | outcome [9]

CN1C(=O)CN=C(c2ccccc2)c2cc(Cl)ccc21
inactive: Potency [1] | Potency [2] | activity change, positive = activation ([3]; at 42.5 µM (top of the series)) 8.92% | activity change, positive = activation ([3]; at 92.4 µM (top of the series)) -13.2% | outcome [4] | outcome [6] | Potency [7] | outcome [8] | outcome [9]

Cn1cc(-c2ccccc2)c(=O)c(-c2cccc(C(F)(F)F)c2)c1
inactive: Potency [1] | Potency [2] | activity change, positive = activation ([3]; at 92.4 µM (top of the series)) -9.79% and -18.6% | outcome [4] | Potency [10] | outcome [6] | Potency [7] | outcome [8] | outcome [9]

COCCl
inactive: Potency [1] | Potency [2] | activity change, positive = activation ([3]; at 42.5 µM (top of the series)) 1.1% | activity change, positive = activation ([3]; at 92.4 µM (top of the series)) -18.8% | outcome [4] | Potency [5] | outcome [6] | Potency [7] | outcome [8] | outcome [9]

COC(=O)c1ccccc1N
inactive: Potency [1] | Potency [2] | activity change, positive = activation ([3]; at 92.4 µM (top of the series)) 4.73% and 5.15% | outcome [4] | Potency [5] | outcome [6] | Potency [7] | outcome [8] | outcome [9]

COC(=O)NS(=O)(=O)c1ccc(N)cc1
inactive: Potency [1] | Potency [2] | activity change, positive = activation ([3]; at 92.4 µM (top of the series)) 6.12% and 0.416% | outcome [4] | Potency [5] | Potency [10] | outcome [6] | Potency [7] | outcome [8] | outcome [9]

CON(C)C(=O)Nc1ccc(Cl)c(Cl)c1
inactive: Potency [1] | Potency [2] | activity change, positive = activation ([3]; at 92.4 µM (top of the series)) -4.36% and -0.559% | outcome [4] | Potency [10] | outcome [6] | Potency [7] | outcome [8] | outcome [9]
active: Potency [5] 43.6 µM

CC(C#N)CCC#N (stereo not given)
inactive: Potency [1] | Potency [2] | activity change, positive = activation ([3]; at 92.4 µM (top of the series)) 5.4% and 2.56% | outcome [4] | Potency [10] | outcome [6] | Potency [7] | outcome [8] | outcome [9]

O=[N+]([O-])c1ccccc1
inactive: Potency [1] | Potency [2] | activity change, positive = activation ([3]; at 92.4 µM (top of the series)) 8.72% and 8.25% | outcome [4] | Potency [5] | Potency [10] | outcome [6] | Potency [7] | outcome [8] | outcome [9]

CCC(C)(CC)c1cc(NC(=O)c2c(OC)cccc2OC)on1
active: Potency [2] 54.6 µM and 46.7 µM
inactive: Potency [1] | activity change, positive = activation ([3]; at 92.4 µM (top of the series)) -45.6% and -38.5% | outcome [4] | Potency [10] | outcome [6] | Potency [7] | outcome [8] | outcome [9]

CC(C)NC(=O)N1CC(=O)N(c2cc(Cl)cc(Cl)c2)C1=O
inactive: Potency [1] | Potency [2] | activity change, positive = activation ([3]; at 92.4 µM (top of the series)) -27.3% and -5.72% | outcome [4] | Potency [10] | outcome [6] | Potency [7] | outcome [8] | outcome [9]

COC(=O)c1ccccc1C(=O)OC
-0.694% (inactive) and 10.9% (active): activity change, positive = activation ([3]; at 92.4 µM (top of the series))
inactive: Potency [1] | Potency [2] | outcome [4] | Potency [10] | outcome [6] | Potency [7] | outcome [8] | outcome [9]

CC(C)C1(C)N=C(c2nc3ccccc3cc2C(=O)O)NC1=O (stereo not given)
inactive: Potency [1] | Potency [2] | activity change, positive = activation ([3]; at 92.4 µM (top of the series)) 3.26% and 5.33% | outcome [4] | Potency [10] | outcome [6] | Potency [7] | outcome [8] | outcome [9]

OC(O)C(Cl)(Cl)Cl
inactive: Potency [1] | Potency [2] | activity change, positive = activation ([3]; at 42.5 µM (top of the series)) 0.553% | activity change, positive = activation ([3]; at 92.4 µM (top of the series)) -4.47% | outcome [4] | Potency [5] | Potency [10] | outcome [6] | Potency [7] | outcome [8] | outcome [9]

O=c1ccc(=O)[nH][nH]1
inactive: Potency [1] | Potency [2] | activity change, positive = activation ([3]; at 92.4 µM (top of the series)) 3.51% and 9.01% | outcome [4] | Potency [10] | outcome [6] | Potency [7] | outcome [8] | outcome [9]

CCCCOC(=O)c1ccccc1C(=O)OCCCC
inactive: Potency [1] | Potency [2] | activity change, positive = activation ([3]; at 92.4 µM (top of the series)) -4.86% and -5.73% | outcome [4] | Potency [5] | Potency [10] | outcome [6] | Potency [7] | outcome [8] | outcome [9]

O=c1[nH]c(=O)[nH]c(=O)[nH]1
inactive: Potency [1] | Potency [2] | activity change, positive = activation ([3]; at 92.4 µM (top of the series)) 1.86% and -0.392% | outcome [4] | outcome [6] | Potency [7] | outcome [8] | outcome [9]

CC(C)N1C(=O)c2ccccc2NS1(=O)=O
inactive: Potency [1] | Potency [2] | activity change, positive = activation ([3]; at 92.4 µM (top of the series)) -10.6% and -6.56% | outcome [4] | Potency [5] | outcome [6] | Potency [7] | outcome [8] | outcome [9]

ClCCBr
inactive: Potency [1] | Potency [2] | activity change, positive = activation ([3]; at 92.4 µM (top of the series)) 3.01% and -0.293% | outcome [4] | Potency [5] | Potency [10] | outcome [6] | Potency [7] | outcome [8] | outcome [9]

CC1OC(C)OC(C)O1 (stereo not given)
inactive: Potency [1] | Potency [2] | activity change, positive = activation ([3]; at 42.5 µM (top of the series)) 4.56% | activity change, positive = activation ([3]; at 92.4 µM (top of the series)) 4.37% | outcome [4] | outcome [6] | Potency [7] | outcome [8] | outcome [9]

Cc1ccc(N)cc1N
active: activity change, positive = activation ([3]; at 92.4 µM (top of the series)) 49%
inactive: Potency [1] | Potency [2] | outcome [4] | Potency [10] | outcome [6] | Potency [7] | outcome [8] | outcome [9]

CCC[CH2][Sn]([Cl])([Cl])[Cl]
inactive: Potency [1] | Potency [2] | activity change, positive = activation ([3]; at 92.4 µM (top of the series)) 3.29% and -6.08% | outcome [4] | Potency [5] | outcome [6] | Potency [7] | outcome [8] | outcome [9]

CC(C)OC(=O)Nc1ccccc1
inactive: Potency [1] | Potency [2] | activity change, positive = activation ([3]; at 92.4 µM (top of the series)) 8.94% and -18.7% | outcome [4] | Potency [5] | Potency [10] | outcome [6] | Potency [7] | outcome [8] | outcome [9]
